High-throughput results as filed in PubChem.
HPGD block = inhibitors of human 15-hydroxyprostaglandin dehydrogenase (HPGD). P15428. purified HPGD, NADH fluorescence kinetic, PGE2 substrate. Potency, µM, hits mostly inhibitors. 150,000 compounds, 4.3% hits
Target sequence (P15428 whole entry, looked up): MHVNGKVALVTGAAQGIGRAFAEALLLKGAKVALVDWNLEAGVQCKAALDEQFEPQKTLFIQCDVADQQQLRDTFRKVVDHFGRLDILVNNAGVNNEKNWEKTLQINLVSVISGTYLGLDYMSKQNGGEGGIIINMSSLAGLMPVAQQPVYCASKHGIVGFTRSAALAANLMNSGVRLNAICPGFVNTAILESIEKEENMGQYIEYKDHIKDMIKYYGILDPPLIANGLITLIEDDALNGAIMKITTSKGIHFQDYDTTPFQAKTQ
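20 nM HPGD preincubated 15 min at room temperature with compound in 50 mM Tris-HCl pH 8, 0.01% Tween 20. Started with 1 mM NAD+ and 30 uM prostaglandin E2; NADH fluorescence (360/450 nm) read 5 times over 30-s intervals, last minus first.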
PNC inhibitor = inhibitors of perinucleolar compartment assembly; 140,000 compounds, 3.1% hits; PC3M PTB-GFP, PNC prevalence imaging, 16 h; hits give low values; AID 2417; activity change (PNC), negative = inhibition, % at 10 µM;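 active = readout at or below -70, meaning at least 70% loss of cells showing the perinucleolar compartment, a nuclear body marking cancer cells; inconclusive = readout between -30 and a set limit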
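Read-out is percentage of cells bearing a perinucleolar compartment, from automated 20x imaging of fixed, Hoechst-stained PC3M PTB-GFP cells. Cells were seeded 4 h, then exposed 16 h to compound (23 nl of library stock) in duplicate plates.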
ALDH1A1 block = blocks purified human ALDH1A1 activity | P00352 | Purified ALDH1A1, NADH fluorescence, propionaldehyde substrate | Potency, µM (doses to about 75.3 µM), usual class: inhibitors | 220,000 compounds, 7.3% hits | AID 1030
LMNA splice mod = changes lamin A minigene splicing in HeLa cells | HeLa LMNA splicing GFP/RFP minigene ratio, 48 h | Potency, µM (top dose mostly 46.1 µM), actives largely listed as inhibitors | 200,000 compounds, 0.01% hits; active = well fitted inhibition curve with a large enough effect in the signal ratio, with a control signal flat, not every such curve was filed as active; inconclusive = small, poorly fitted or top-dose-only effect, or effect the other way, or a change in a side signal; the % refers to the signal ratio
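S3 HeLa cells stably expressing lamin A-EGFP splicing minigene plus DsRed2, 600 cells/well, 48 h compound exposure at 37C. Laser-scanning cytometry; analysed as GFP (500-530 nm)/RFP (575-640 nm) total intensity ratio; 0.5% DMSO vehicle.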
ALOX12 inhib = 12-hLO (ALOX12) enzyme inhibition; P18054; purified 12-hLO, xylenol orange hydroperoxide absorbance; Potency, µM (doses to about 57.1 µM), most hits filed as inhibitors; 150,000 compounds, 0.12% hits; active = well fitted inhibition curve with a large enough effect; inconclusive = small, poorly fitted or top-dose-only effect; also: nearly all actives have a fitted effect of over 55% in size
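150 nM 12hLO, 25 mM Hepes pH 7.0 + 0.01% Triton X-100; cpd preinc 15 min RT; 40 uM arachidonic acid, 30 min RT; Fe-XO 30 min; A573/A405 ratio as read-out.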
Numbers stand for hits; . = inactive; ? = inconclusive; / = no result given; [ ] = remark or other dose. Only some compounds are listed: those with a hit (about 10% of all), similar ones and a draw of the others. Unless noted, calls follow the shape of the dose curve; as a rule, active = well fitted inhibition curve with a large enough effect (not every such curve was filed as active); inconclusive = small, poorly fitted or top-dose-only effect, or another doubt; inactive = no such curve, though single readings can be large or run the other way.

SMILES | HPGD block | PNC inhibitor | ALDH1A1 block | LMNA splice mod | ALOX12 inhib
Cc1ccc(C(=O)c2oc3ccccc3c2NC(=O)c2cc(-c3ccc(Cl)cc3)on2)cc1 | / | / | / | . | /
C=CCc1cc(/C=C2/NC(=S)NC2=O)cc(OC)c1O | 25µM | . | . | . | .
COc1ccc(NC(=O)CSC2=Nc3ccccc3N=C(c3ccc(F)cc3)C2)cc1OC | / | / | / | . | /
COc1cccc(NC(=O)CN2C=NS(=O)(=O)c3ccccc32)c1 | / | / | / | . | /
COc1cc2c(cc1OC)n(CC(=O)c1ccc(C)cc1)c(=O)n1nc(CCn3nc(C)cc3C)nc21 | / | / | / | . | /
O=[N+]([O-])c1cc(Cl)ccc1N1CCCC1 | / | / | ? | . | /
CCOC(=O)CSc1nc(C)cc(C)c1C#N | . | . | 25µM | . | .
CC(C)c1ccc(/C=C2\C=C(c3ccc4ccccc4c3)OC2=O)cc1 | . | / | .[13.5 µM] | / | .[11.4 µM]
O=C(Nc1nc(-c2ccc(Br)cc2)ns1)c1ccccc1F | / | / | / | . | /
Cn1c(=S)ccc2ccccc21 | / | / | 25µM | . | /
C[C@H](Oc1ccc(Oc2cnc3ccc(Cl)cc3n2)cc1)C(=O)O | . | / | .[13.5 µM] | / | .[11.4 µM]
COc1ccc(-n2c(SCC(=O)N3CCCCC3C)nnc2-c2cccnc2)cc1 (stereo unspecified) | 20µM | . | 10µM | . | .
O=C(O)c1ccc(N[C@H](c2ccccc2)c2ccc3cccnc3c2O)cc1 | ? | / | 3.98µM | / | .[11.4 µM]
O=C(CCCCCNC(=O)c1ccccc1Cl)N/N=C/c1ccco1 | / | / | . | ? | /
CCOc1ccc(NC(=O)CSc2nnc(Cc3cccn3C)n2-c2ccc(OC)cc2)cc1 | . | . | 4µM | . | .
O=C(c1cccc([N+](=O)[O-])c1)N1c2nc(-c3ccco3)nn2C2(CCCCC2)[C@@H]2CCCC[C@@H]21 | / | / | / | . | /
COc1ccc(CSc2nncn2N)cc1[N+](=O)[O-] | . | -89.1 | ? | . | .
Cc1onc(-c2ccccc2)c1C(=O)N1CCN(S(=O)(=O)c2ccc3c(c2)OCCO3)CC1 | . | ? | 3.2µM | . | .
CCOC(=O)c1[nH]c(C)c(/C(O)=C2\C(=O)C(=O)N(CCCN3CCOCC3)C2c2cccnc2)c1C (stereo unspecified) | . | . | ? | . | .
O=C(CCn1c(=O)c2cccn2c2ccc(F)cc21)NCCc1ccccc1Cl | / | / | / | . | /
S=c1[nH]nc(CSc2nc3ccccc3s2)o1 | . | . | 18µM | . | .
O=C(N/C=C/c1ccco1)NCc1ccccc1 | / | / | 22µM | .[9.22 µM] | /
COc1cccc(N2C(=O)CC(N3CCC(C(N)=O)(N4CCCCC4)CC3)C2=O)c1 (stereo unspecified) | . | . | 10µM | . | .
CCOC(=O)C(C)Sc1nc2c(c(=O)[nH]c(=O)n2C)n1Cc1ccc(Cl)cc1 (stereo unspecified) | ? | . | 18µM | . | .
COc1cc(NC(=O)C/C(C)=N/NC(=O)c2cccs2)c(OC)cc1Cl | / | / | . | . | /
SMILES | HPGD block | PNC inhibitor | ALDH1A1 block | LMNA splice mod | ALOX12 inhib
CC(C)(C)c1ccc(-c2nnc(SCC(=O)c3ccc4c(c3)OCCO4)o2)cc1 | . | . | ? | . | .
Cc1ccccc1C(=O)NC(=S)Nc1ccc(Cc2ccncc2)cc1 | . | . | ? | . | .
COc1cc(C2c3c(oc4ccccc4c3=O)C(=O)N2Cc2ccc(C)cc2)ccc1O (stereo unspecified) | / | / | / | . | /
COc1cccc(SCC2(O)CCN(C(=O)c3ccc(Cl)cc3)CC2)c1 | / | / | ? | . | /
Cc1cccn2c(=O)c(C=Nc3ccc(Cl)cc3)c(NCCO)nc12 | ? | -100 | ? | ? | .
CCN(CC)c1ccc(/C=N/N2C(=O)c3ccccc3C2=O)cc1 | . | . | ? | . | .
CN(C)c1nc(=NCc2ccco2)ss1 | / | / | 10µM | / | /
CCOc1ccccc1-n1c(N)c(C(N)=O)sc1=S | . | . | ? | . | .
COC(=O)c1ccc(N2C(=O)CC(N(C)Cc3ccccc3)C2=O)cc1 (stereo unspecified) | . | . | 8.9µM | . | .
O=C(CN1C(=O)S/C(=C\C=C\c2ccccc2)C1=O)Nc1ccc(O)cc1 | . | . | . | . | .
COC(=O)c1ccc2c(=O)[nH]c(CSc3nc(C)cs3)nc2c1 | / | / | 24µM | / | /
c1ccc(-c2noc(CSc3nnnn3C3CCCCC3)n2)cc1 | . | . | 3.2µM | . | .
CCOC(=O)c1cc(-c2ccccc2)n(CCC(=O)NCCc2ccccc2)c1C | / | / | / | . | /
Cc1nc2ccccc2c(C)c1C(=O)c1ccccc1 | / | / | . | . | /
CC(=O)/C=C\c1cn(-c2ncc(C(F)(F)F)cc2Cl)c2ccccc12 | 32µM | -124 | . | . | .
Cc1ccc(NC(=O)CCn2c(=O)c3cccn3c3ccccc32)c(Cl)c1 | / | / | / | . | /
Oc1ccccc1-c1cc(-c2ccccc2Cl)[nH]n1 | 14µM | . | . | . | ?
O=C1NCCCC2c3c(cc(Br)c(O)c3Br)OC12N1CCOCC1 (stereo unspecified) | 32µM | . | 3.2µM | . | .
S=C(Nc1ccccc1)Nc1nc2ccccc2n1CCOc1ccc(Br)cc1 | . | ? | 9.5µM | ? | ?
Cc1noc(C)c1C(=O)N1CCC2(CC1)CCN(c1ccncc1)CC2 | ? | / | ? | / | .
N#CC1=C2SCN(Cc3ccccc3)CN2C(=O)CC1c1cccs1 (stereo unspecified) | 20µM | . | 11µM | . | .
Cn1ccc2cc(S(=O)(=O)N3CCCN(C(=O)Nc4ccccc4Br)CC3)ccc21 | / | / | / | . | /
Cc1ccc(F)c(NC=C2C(=O)OC(C)(C)OC2=O)c1 | . | . | 10µM | . | .
C/C(N=NC(=[SH+])SCc1ccccc1)=C1\C=CC=CN1.[Cl][Cu] | 3.55µM | / | 2.51µM | / | /
Cc1cc([N+](=O)[O-])cc2c1NC(=O)C2(O)N1CCCCCC1 (stereo unspecified) | . | . | 22µM | . | .
C=CCS(=O)(=O)c1nc2ccccc2s1 | . | . | 0.79µM | ? | .
O=C(COC(=O)CC1CC2CCC1C2)NC(=O)NCc1ccco1 (stereo unspecified) | . | . | 14.1µM | . | .
COc1ccc(O)c(C(=O)CC(=O)c2ccc(F)cc2)c1 | . | . | . | . | ?
c1ccc(-c2noc(CC3CCCCC3)n2)cc1 | / | / | . | / | /
